Consider 51 molecules from PubChem BioAssay AID686978 (National Center for Advancing Translational Sciences (NCATS), 2013).

The whole screen tested about 420,000 compounds, of which about 64,000 (15%) were called active. Another 27% or so got no clear call; they are omitted. Only a sample is shown. Unmarked numbers belong to inactive results. Calls come from the whole dose curve; as a rule, active = well fitted inhibition curve with a large enough effect; inconclusive = small, poorly fitted or top-dose-only effect; inactive = flat fitted curve, though single readings scatter.
% is set by controls: 0 for no effect and ±100 for the full control effect; potency is the fitted concentration of half-maximal effect.

The experiment can be described thus: qHTS for Inhibitors of human tyrosyl-DNA phosphodiesterase 1 (TDP1): qHTS in cells in absence of CPT. Note: nearly all actives have a fitted effect of over 55% in size. As to conditions: DT40 Tdp1-/- hTDP1 cells, no CPT, ATP luminescence, 48 h; activity change, negative = growth inhibition: at 46.2 µM (top of the series). An outline of the steps: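 Chicken DT40 Tdp1-/- cells complemented with human TDP1, screened without camptothecin (DMSO vehicle only), 400 cells/well. Compounds pin-transferred, cells incubated at 37 °C for at least 48 hr. Growth read as ATP-dependent luminescence (CellTiter-Glo, 30 min at RT).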
(In general: qHTS replaces the single test concentration by a dilution series.)
Turning to `CC(OC(=O)c1ccc(NS(=O)(=O)c2ccc3[nH]c(=O)[nH]c3c2)cc1)C(=O)Nc1cccc(Cl)c1Cl` (stereo unspecified), the “activity change, negative = growth inhibition” value is 3.55%. On the same count and under the same terms, for `Cc1ccccc1N1CCN(CC(=O)NCc2ccc(Cl)cc2)CC1` the value was -29%; for `NC(=O)C1=C[C@@H](c2ccc3c(c2)OCO3)C[C@@H](OCCCCO)O1`, 2.17%.

For the molecule `Cc1ccccc1CSc1nnc(-c2cccnc2)n1N`, the “activity change, negative = growth inhibition” value was -16.3%. The same measure, in the same setting: for `O=S(N1CCCCCC1)C12CC3CC(CC(C3)C1)C2` (stereo unspecified) the value was -28.1%; for `CCC(C(=O)N1CCOCC1)n1c(C(=O)OC)cc2occc21` (stereo unspecified), 1.19%. Same read-out and setting: for `Nc1nonc1-n1nnc(C(=O)N/N=C/c2c[nH]c3ccccc23)c1-c1ccccc1` the value was -12.4%. For the molecule `CC(=O)N/C(=C\c1ccc(F)cc1)C(=O)NC(Cc1ccccc1)C(=O)O` (stereo unspecified), the “activity change, negative = growth inhibition” value was 8.07%. Consider `O=C(CN(c1cc(C(F)(F)F)ccc1Cl)S(=O)(=O)c1ccccc1)NCc1cccnc1`, for which the Potency was 18.4 µM (active).

Take `CCN1CCN(C(=O)/C=C\C(=O)O)CC1`: the “activity change, negative = growth inhibition” value was -12%. For the molecule `CCc1ccccc1NC(=O)CN1CCN(C(=O)c2cc(C3CC3)nn2-c2ccccc2)CC1`, the Potency is 23.1 µM (active). As for `COC(=O)c1c(NC(=O)c2cc(=O)c3c(C)cc(C)cc3o2)sc2c1CCCC2`, the “activity change, negative = growth inhibition” value is 2.53%. On the same count and under the same terms, for `O=C(CCN1CCN(c2ccccc2)CC1)NNC(=S)Nc1ccccc1` the value was 2.36%; for `O=C(O)CCC(=O)NCc1ccc(C(=O)O)cc1`, -29.7%. On the same count and under the same terms, for `CC(NC(=O)CNC(=O)Cc1cccc2ccccc12)c1ccc(S(N)(=O)=O)cc1` (stereo unspecified) the value was 15.6%. Take `CCOc1cc(/C=C2\C(=N)N3N=C(C)SC3=NC2=O)ccc1OCCOc1ccccc1`: the “activity change, negative = growth inhibition” value is -6.53%. Turning to `O=C(CCn1nnc2ccccc2c1=O)N[C@@H](Cc1c[nH]c2ccccc12)C(=O)O`, the “activity change, negative = growth inhibition” value is 2.6%. On the same count and under the same terms, for `CC(=O)N(Cc1cc(=O)[nH]c2ccccc12)c1ccc(C)cc1C` the value was -4.22%; for `CCc1nnc(NC(=O)CSc2nnnn2-c2cccc(C(C)=O)c2)s1`, -26%; for `Cc1nnsc1C(=O)NCc1c(F)cccc1Cl`, -7.8%. On the same count and under the same terms, the same measure for `Cc1ccnc(N2CCC(C(=O)NC3CCCCCC3)CC2)n1`: -5.99%; for `CCN1CCN(C(=O)CCN2C(=O)c3ccccc3C2=O)CC1`: 6.03%; for `Cc1ccc(C)c(NC(=O)NNC(=O)c2ccc3ccccc3c2O)c1`: -26.2%. As to `Cc1cccc(-c2cc(=O)c3cc(C)ccc3o2)c1`, the “activity change, negative = growth inhibition” value is -2.27%. On to `O=C1c2ccccc2C(=O)N1Cc1cc(-c2ccccc2Cl)no1`, for which the “activity change, negative = growth inhibition” value was -2.31%. On the same count and under the same terms, for `Cc1csc2nc(COc3ccc(NC(=O)COc4ccccc4)cc3)cc(=O)n12` the value was -5.67%; for `O=C(COc1ccccc1Cl)Nn1cnnc1`, 0.711%; for `Cc1ccc(S(=O)(=O)NCCc2nnc3ccc(SCc4cccnc4)nn23)cc1`, -1.62%. The same measure, in the same setting: for `COc1ccccc1NC(=O)N1CCCC1C(=O)NCc1cccs1` (stereo unspecified) the value was -10.8%. For the molecule `Cc1ccc(S(=O)(=O)N2CCC(N3CCCCCC3)CC2)cc1`, the “activity change, negative = growth inhibition” value was -12.8%. As for `COC(=O)c1ccccc1SC1CC(=O)N(c2cccc(C)c2)C1=O` (stereo unspecified), the Potency is 8.2 µM (active). For `CCNc1nc(Oc2ccc(C(=O)OC)cc2)nc(N2CCOCC2)n1`, the “activity change, negative = growth inhibition” value is -20.1%. With `O=C(NC1CC1)C1=C[C@H](c2coc3ccccc3c2=O)C[C@H](OCCCCO)O1`, the “activity change, negative = growth inhibition” value was -1.23%. For `CCOCCCNS(=O)(=O)Cc1ccccc1`, the “activity change, negative = growth inhibition” value was 5.44%. Take `Cc1cc2oc(=O)cc(-c3ccccc3)c2c(C)c1-c1ccc(OC(F)(F)F)cc1`: the Potency was 20.6 µM (active). Regarding `N/C(=N\OC(=O)c1ccc2c(c1)OCO2)c1ccc(Br)cc1`, the “activity change, negative = growth inhibition” value is -6.73%. On to `O=C(OCC(=O)N1CCN(C(=O)c2ccco2)CC1)c1cccc(O)c1`, for which the “activity change, negative = growth inhibition” value is 3.71%. Turning to `Cc1ccc(C)c(S(=O)(=O)N(C)c2ccc(OC(=O)C3CCN(C(=O)c4ccc(F)cc4)CC3)cc2)c1`, the “activity change, negative = growth inhibition” value is -22.1%. Still for that read-out and setting: the same measure for `C/C(=N\N1CCN(Cc2ccc(C)cc2)CC1)c1ccco1`: -25.2%; for `Cc1cccc(OCC(=O)Nc2ccccc2F)c1`: -15%; for `COc1ccc(/C=N/OCc2ccccc2C#N)c(OC)c1`: -22.7%. In the case of `CC1COC2C(O1)N(S(C)(=O)=O)CCN2S(C)(=O)=O` (stereo unspecified), the “activity change, negative = growth inhibition” value was -9.7%. In the case of `COc1cc(CC(=O)Nc2nc(-c3ccc(F)c(F)c3)cs2)cc(OC)c1OC`, the Potency is 5.8 µM (active).

Regarding `COc1cccc(C(=O)n2ccc(-c3cccs3)n2)c1`, the “activity change, negative = growth inhibition” value is -21.5%. Still for that read-out and setting: for `Cn1sc(NC(=O)c2ccccc2)nc1=O` the value was -26.2%.

Take `Cc1cc(C)c(NC(=O)C[N+](C)(C)CC(O)COc2cccc3ccccc23)c(C)c1` (stereo unspecified): the Potency is 18.4 µM (active).

As for `Fc1ccc(/C=N/n2c(COc3ccccc3)n[nH]c2=S)cc1`, the “activity change, negative = growth inhibition” value was -4.74%.

Take `Cc1cc([N+](=O)[O-])ccc1NS(=O)(=O)c1ccccc1`: the Potency is 23.1 µM (active).

For the molecule `COC(=O)COc1ccc2oc(=O)cc(C)c2c1`, the “activity change, negative = growth inhibition” value was -6.39%. As to `COc1ccc(OC)c(C(c2nnnn2C(C)(C)C)N2CCc3ccccc3C2)c1` (stereo unspecified), the Potency is 13 µM (active). Same read-out and setting: the same measure for `Cc1ccc(CN2C(=O)N/C(=C/c3cc(C)n(-c4ccccn4)c3C)C2=O)cc1`: 23.1 µM (active).
